Test systems include NCI-H23 lung; NCI-H226 lung; NCI-H460 lung; NCI-H522 lung; A549/ATCC NSCLC; 786-0 renal; COLO 205 colon; DU-145 prostate; K-562 leukemia; MALME-3M melanoma; MDA-MB-231 breast; RXF 393 renal; SF-268 CNS; SF-295 CNS; SF-539 CNS; M14 melanoma; HOP-92 NSCLC; UACC-257 melanoma.
Assay in all cases: NCI-60 one-dose screen, 48 h (100 = growth as untreated, 0 = no growth, -100 = all killed)
Conditions in all cases: 10 µM

This is part of a sample that, as a whole, favours compounds with a hit. Of some 83,000 tested, about 20% had one in any assay.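 Plates (96-well) were seeded with cells, treated with compound at one concentration, and incubated for 48 hours before percent growth was determined.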 A number with no mark means an inactive call. Activity calls are given as the source filed them. How the source made its calls: active means growth percent below 10; inactive means the rest.

Experimental findings from PubChem BioAssay (NCI) are described below.

On to `Clc1nc2ccccc2cc1Cn1nnc(Cc2ccccc2)n1`, for which the growth is 45.6% in the test with NCI-H23 lung; 58.2% in the test on NCI-H226 lung; 74.3% in the test on NCI-H460 lung; 42.1% in the test with NCI-H522 lung; 53.9% with A549/ATCC NSCLC; 72.9% in the test on 786-0 renal. In addition, the growth was 82.7% in the test on COLO 205 colon; 75.2% in the test with DU-145 prostate; 55.2% in the test with K-562 leukemia; 65.6% in the test on MALME-3M melanoma; 53.1% in the test with MDA-MB-231 breast; 83.9% with RXF 393 renal. Moreover, the growth with SF-268 CNS is 65.7%; in the test with SF-295 CNS, 47.6%; in the test on SF-539 CNS, 81.2%; in the test on M14 melanoma, 73.6%.

Turning to `O=C(CCCCCCC(=O)Nc1ccccc1)NO`, the growth in the test with NCI-H23 lung was 3.33% (active); in the test on NCI-H226 lung, 48.9%; with NCI-H460 lung, 16.3%; with HOP-92 NSCLC, -10.4% (active); in the test with A549/ATCC NSCLC, 7.25% (active); with 786-0 renal it was 23.2%. Besides, the growth was -62.8% (active) with COLO 205 colon; 3.46% (active) in the test with DU-145 prostate; 1.69% (active) in the test with MALME-3M melanoma; 16.4% with MDA-MB-231 breast; -39.9% (active) with RXF 393 renal; 14.9% in the test on SF-268 CNS. In addition, the growth in the test on SF-295 CNS is -22.6% (active); in the test with SF-539 CNS it was 16.8%; in the test on UACC-257 melanoma, -26% (active); in the test with M14 melanoma it was 23%.

As for `O=C1Cc2cc(CCN3CCN(c4nsc5ccccc45)CC3)c(Cl)cc2N1`, the growth is 102% in the test with NCI-H23 lung; 99.5% in the test on NCI-H226 lung; 103% with NCI-H460 lung; 64.9% with HOP-92 NSCLC; 95.4% with A549/ATCC NSCLC; 106% in the test with 786-0 renal. Moreover, the growth with COLO 205 colon is 109%; with DU-145 prostate, 95.4%; in the test on MALME-3M melanoma it was 94.2%; with MDA-MB-231 breast, 89.5%; in the test on RXF 393 renal, 91.7%; in the test on SF-268 CNS it was 92.9%. The growth in the test with SF-295 CNS was 91.9%; with SF-539 CNS, 105%; in the test with UACC-257 melanoma, 86.3%; with M14 melanoma, 105%.

As to `COC(=O)C1OC1c1cc([N+](=O)[O-])ccc1OC` (stereo not drawn), the growth in the test on NCI-H23 lung was 93%; with NCI-H226 lung, 100%; with NCI-H460 lung, 109%; in the test on NCI-H522 lung it was 110%; with A549/ATCC NSCLC, 103%; with 786-0 renal, 104%. Also, the growth with COLO 205 colon was 111%; with DU-145 prostate, 109%; with K-562 leukemia it was 95.5%; in the test with MALME-3M melanoma, 102%; with MDA-MB-231 breast, 123%; in the test on RXF 393 renal it was 99.8%. Moreover, the growth with SF-268 CNS was 102%; in the test on SF-295 CNS, 100%; with SF-539 CNS, 98.4%; with UACC-257 melanoma, 117%; in the test with M14 melanoma it was 95%.

Take `CC(C)Cc1ccc([C@H](C)C(=O)O)cc1`: the growth in the test with NCI-H23 lung was 105%; with NCI-H226 lung it was 112%; with NCI-H460 lung, 106%; in the test on HOP-92 NSCLC, 79%; in the test with A549/ATCC NSCLC, 102%; with 786-0 renal, 106%. Also, the growth with COLO 205 colon is 113%; in the test on DU-145 prostate, 122%; in the test with MALME-3M melanoma it was 107%; in the test with MDA-MB-231 breast it was 108%; in the test with RXF 393 renal it was 114%; in the test on SF-268 CNS, 111%. The growth is 99% in the test with SF-295 CNS, 104% in the test with SF-539 CNS, 107% in the test on UACC-257 melanoma and 101% with M14 melanoma.

As for `CCc1c2c(nc3ccc(OC(=O)N4CCC(N5CCCCC5)CC4)cc13)-c1cc3c(c(=O)n1C2)COC(=O)[C@]3(O)CC`, the growth in the test with NCI-H23 lung was 5.19% (active); with NCI-H226 lung, 7.44% (active); in the test with NCI-H460 lung, 5.87% (active); in the test with HOP-92 NSCLC, 72.3%; in the test with A549/ATCC NSCLC, 39.6%; in the test on 786-0 renal, -47.7% (active). Also, the growth in the test on COLO 205 colon was 58.1%; in the test with DU-145 prostate, -5.72% (active); with MALME-3M melanoma, 36.2%; in the test with MDA-MB-231 breast it was 102%; in the test on RXF 393 renal it was 37.7%; with SF-268 CNS, 12.5%. For the same molecule, the growth with SF-295 CNS was -24.5% (active); in the test with SF-539 CNS it was -22.1% (active); in the test with UACC-257 melanoma, 57.6%; in the test with M14 melanoma, 2.35% (active).

As to `CCN1CC(CCN2CCOCC2)C(C(c2ccccc2)c2ccccc2)C1=O` (stereo not drawn), the growth was 105% in the test on NCI-H23 lung; 97.3% with NCI-H226 lung; 108% with NCI-H460 lung; 98.9% in the test with HOP-92 NSCLC; 101% with A549/ATCC NSCLC; 114% with 786-0 renal. In addition, the growth with COLO 205 colon is 110%; with DU-145 prostate, 118%; with MALME-3M melanoma, 120%; with MDA-MB-231 breast, 87.6%; in the test with RXF 393 renal, 107%; in the test on SF-268 CNS it was 112%. Further, the growth in the test on SF-295 CNS is 89.9%; in the test with SF-539 CNS it was 111%; with UACC-257 melanoma, 105%; in the test with M14 melanoma it was 108%.
